Hits are enriched below; roughly 11% of the tested compounds scored in any of these assays.
AmpC inh detg – inhibitors of E. coli AmpC beta-lactamase with detergent; P00811; AmpC hydrolysis of nitrocefin, absorbance 480 nm, 0.01% Triton; Potency, µM (titrated, usually from 114 µM), for the others: top-dose activity change, negative = inhibition, actives largely listed as inhibitors; 0.041% of 370,000 active;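 further: 0% = no-compound wells and -100% = no-enzyme wells; nearly all actives have a fitted effect of over 25% in size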
Target sequence (P00811 whole entry, looked up): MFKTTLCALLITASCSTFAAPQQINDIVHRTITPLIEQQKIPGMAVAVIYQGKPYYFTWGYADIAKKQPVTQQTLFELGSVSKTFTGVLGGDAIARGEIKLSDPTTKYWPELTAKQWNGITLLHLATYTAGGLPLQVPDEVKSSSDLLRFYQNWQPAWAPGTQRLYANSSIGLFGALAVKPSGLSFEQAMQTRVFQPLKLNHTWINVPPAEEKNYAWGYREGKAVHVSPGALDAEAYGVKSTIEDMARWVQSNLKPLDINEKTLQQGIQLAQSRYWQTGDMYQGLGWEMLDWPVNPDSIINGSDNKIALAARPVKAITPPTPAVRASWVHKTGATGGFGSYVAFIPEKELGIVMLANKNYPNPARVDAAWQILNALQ
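AmpC (5.3 nM in the dispensed reagent) in 20 mM phosphate pH 7.0 with 0.01% (detergent screen) or 0.0001% Triton X-100 was preincubated with compounds for 15 min at room temperature. Nitrocefin was then added from an 800 uM solution, and hydrolysis was followed at 480 nm.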
HCV inhibitor – inhibitors of hepatitis C virus infection; Huh7.5.1 HCVcc-Cre infection, luciferase reporter, 44 h; Potency, µM (titrated, usually from 41.8 µM), inactives show top-dose activity change, negative = inhibition, usual class: inhibitors; 3.4% of 340,000 active; AID 651820
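Whole-lifecycle infectious HCVcc-Cre system; cells 1,000/well, compound then virus (~0.5 moi) added 4 h after plating, 44 h culture. Luciferase read 15 sec following 15 min substrate incubation, room temp.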
Pf growth 96h – P. falciparum growth inhibition at 96 hours | P. falciparum luciferase reporter growth, 96 h | Potency, µM (series often up to 28.7 µM), inactives show at the highest dose activity change, negative = inhibition, actives largely listed as inhibitors | 6.9% of 320,000 active | AID 504834
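Parasite growth measured via integrated firefly luciferase reporter in P. falciparum. Infected erythrocytes at 2% hematocrit, 0.05% parasitemia final were treated 96 hours at 37 C under 5% CO2, and luminescence was read.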
AmpC no deterg – AmpC beta-lactamase inhibition without detergent. Potency, µM (doses to about 57.1 µM), for the others: at the highest dose activity change, negative = inhibition, actives largely listed as inhibitors. 0.52% of 330,000 active. AmpC nitrocefin hydrolysis, absorbance 480 nm, 0.0001% Triton. P00811;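 further: plate controls were no compound for no effect and no enzyme for full effect; nearly all actives have a fitted effect of over 20% in size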
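20 mM phosphate pH 7.0 + 0.01% (detergent screen) or 0.0001% Triton X-100; 5.3 nM AmpC reagent; cpd preinc 15 min RT; nitrocefin (800 uM stock) to start; A480 q20 s × 4 min; Activity was normalised to no-enzyme and no-compound control wells.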
AMA1 RON2 block – inhibitors of Plasmodium falciparum AMA1-RON2 interaction; AlphaScreen AMA1-biotinylated RON2 peptide binding; Potency, µM (highest dose often 58.2 µM), for inactives: top-dose activity change, negative = inhibition, usual class: inhibitors; 0.2% of 360,000 active; AID 720542;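 further: 0% = vehicle wells and -100% = peptide control; nearly all actives have a fitted effect of over 45% in size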
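AMA1 (3D7) with his tag at 25 nM final met compounds first, then biotinylated RON2 peptide at 25 nM; detection used donor plus acceptor beads, 10 µg/mL apiece, read by AlphaScreen after 30 min at room temperature.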
Pf growth 48h – inhibits P. falciparum growth in the first generation, 48 h | Potency, µM (titrated, usually from 28.7 µM), without a hit: at the highest dose activity change, negative = inhibition, usual class: inhibitors | 5.9% of 310,000 active | P. falciparum luciferase growth in erythrocytes, 48 h | AID 504832
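Here the parasites carry a stable luciferase gene and grow inside erythrocytes in Albumax-based RPMI medium with compound for one erythrocytic cycle. Activity is scored as loss of luminescent signal.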
Active calls of the source: *; ? = inconclusive; · = no result shown; [ ] = dose if it differs, or a comment. The call rests on the fitted dose curve; in most records, active means well fitted curve in the direction sought with a large enough effect; inconclusive means small, poorly fitted or top-dose-only effect, or another doubt; inactive means no such curve, though single readings can be large; an effect the other way counts as inactive or inconclusive. Unless noted, on the % scale 0 is the no-effect control and ±100 the full control effect; potency means the concentration at half of the fitted maximal effect.

SMILES | AmpC inh detg | HCV inhibitor | Pf growth 96h | AmpC no deterg | AMA1 RON2 block | Pf growth 48h
Cc1ccc(CNC(=O)c2cnn3c(C)c(Cc4c(F)cccc4Cl)c(C)nc23)cc1 | 4% | · | · | · | · | ·
Cn1c(=O)c2nc(SCC(=O)Nc3cc(Cl)cc(Cl)c3)n(C)c2n(C)c1=O | 0% | · | · | · | · | ·
Cc1ccc(NC(=O)CN2C(=O)NC(Cc3c[nH]c4ccccc34)C2=O)cc1S(=O)(=O)N1CCCCC1 (stereo unspecified) | -2% | 11µM* | ? | ? | -21% | -12%
CN(C)CCCNCC(=O)Nc1ccc(Cl)cc1C(=O)c1ccccc1 | -3% | ? | -30% | 0% | -14% | 3.7µM*
COc1ccccc1-c1noc(-c2ccc(N3CCN(c4ccccc4)CC3)c([N+](=O)[O-])c2)n1 | 15% | · | · | · | · | ·
CCOc1ccc(OCC)c(NC(=O)C(NS(=O)(=O)c2cccs2)c2ccccc2)c1 (stereo unspecified) | 13% | · | · | · | · | ·
Cc1cccc(C)c1NC(=O)CN1CCN(c2ccc(C(F)(F)F)cn2)CC1 | · | · | · | · | -2% | ·
CCN(CC)C(=O)CSc1nc2ccc(NC(=O)CSc3nccn3C)cc2s1 | -2% | ? | ? | -23% | -15% | 8.3µM*
CC(=O)N1CCc2cc(S(=O)(=O)NC(Cc3ccccc3)C(=O)NCc3ccccc3)ccc21 (stereo unspecified) | 3% | · | · | · | · | ·
O=C(Nc1ccc([N+](=O)[O-])cc1)c1cc(-c2ccccn2)nc2c(Cl)cccc12 | -1% | ? | 15µM* | -19% | 6% | 18%
CCCCn1cc(S(=O)(=O)c2ccc(Cl)cc2)c(=O)c2cc(F)c(N3CCCCC3)cc21 | 18% | · | · | · | · | ·
CCOC(=O)c1c(NC(=O)c2ccco2)sc2c1CCCC2 | -5% | ? | · | -12% | 1% | 9%
NS(=O)(=O)c1ccc(CCNC(=O)c2cccc(S(=O)(=O)N3CCc4ccccc43)c2)cc1 | · | · | · | · | -8% | ·
O=C(NC1CC(=O)N(c2ccc(F)cc2)C1)C1CC1 (stereo unspecified) | 3% | · | · | · | · | ·
CCOC(=O)NC(Nc1sc2c(c1C(=O)OC)CCN(C)C2)(C(F)(F)F)C(F)(F)F | -9% | 1% | 6.6µM* | 14% | 1% | ?
COc1cccc(CNC(=O)c2[nH]c3cc(C)ccc3c2Sc2ccccc2)c1 | -4% | · | · | · | · | ·
Cc1c(OC(C)C(=O)NCCN2CCOCC2)ccc2c3c(c(=O)oc12)CCCC3 (stereo unspecified) | ? | ? | ? | 148% | -15% | -19%
CC(C)N(C(=O)COC(=O)c1ccc(O)cc1)C(C)C | -2% | 7% | 24% | 4µM* | 3% | 15%
COc1cc(/C=C2/NC(=O)N(Cc3ccccc3F)C2=O)cc(OC)c1O | 4% | -17% | -17% | -33% | -7% | -17%
Cn1c(=O)c2cc(C(=O)N3CCN(c4cccc(C(F)(F)F)c4)CC3)sc2c2ccccc21 | 1% | · | · | · | · | ·
FC(F)(F)c1cc(N2CCN(Cc3ccccc3)CC2)c2ccccc2n1 | -9% | -22% | 9.3µM* | -1% | 10% | ?
CCC(Sc1nc2cc3c(cc2c(=O)n1CCCCCC(=O)NCc1ccc2c(c1)OCO2)OCO3)C(=O)NCCCOC (stereo unspecified) | 9% | · | · | · | · | ·
CC(C)Oc1ccc(C(=O)Nc2ccc(N3CCCC3)cc2)cc1 | -11% | ? | 9.3µM* | 1% | -14% | 13µM*
COc1ccccc1NS(=O)(=O)c1cc(N/C(=N\S(=O)(=O)c2ccccc2)c2ccc(F)cc2)ccc1Cl | 9% | 35µM* | 13µM* | -2% | -6% | 9.3µM*
CCCCNC(=O)c1ccc2c(c1)S(=O)(=O)c1ccccc1C2=O | 9% | -23% | -20% | 42% | 0% | 13%
SMILES | AmpC inh detg | HCV inhibitor | Pf growth 96h | AmpC no deterg | AMA1 RON2 block | Pf growth 48h
Cc1ccc(NC(=O)Cn2c(=O)c(C(F)(F)F)nc3ccccc32)c(C)c1 | 3% | · | · | · | · | ·
COc1ccc(NC(=S)NC(NC(=O)/C=C/c2ccccc2)C(Cl)(Cl)Cl)cc1 (stereo unspecified) | 1% | -17% | 2.3µM* | -34% | -3% | ?
Cc1cccc(-n2c(CNC(=O)c3cccc(F)c3)nnc2SCC(=O)Nc2ccccc2F)c1 | 16% | · | · | · | · | ·
COc1cccc(CNC(=O)CN2C(=O)CSc3c2c(C)nn3-c2ccccc2)c1OC | 18% | · | · | · | · | ·
CNC(C(=O)c1ccccc1)C(OC(C)=O)c1cccc([N+](=O)[O-])c1 (stereo unspecified) | 6% | 1% | 2.9µM* | -40% | 3% | ?
Cc1ccc(NC(=O)CN2CCN(C3CCCCC3)C(=O)C2=O)cc1C | 25% | · | · | · | · | ·
C[C@H](CCCC(C)(C)O)[C@H]1CC[C@H]2[C@@H]3CC=C4C[C@@H](O)CC[C@]4(C)[C@H]3CC[C@]12C | · | · | -6% | · | · | 2%
CC(=O)N/N=C/c1cc([N+](=O)[O-])ccc1OCCOc1ccccc1 | -14% | ? | 6.6µM* | -24% | -11% | 2%
CSc1nc(N)c(N=Nc2ccc([As](=O)(O)O)cc2)c(=O)[nH]1 | -8% | ? | ? | -9% | 25% | 2.6µM*
Cc1c(OC(C)C(=O)NCc2ccncc2)ccc2c3c(c(=O)oc12)CCC3 (stereo unspecified) | 0% | ? | 9.3µM* | 71% | -8% | ?
CN(CCCNC(=O)CCC(=O)N1CCOc2ccc(Cl)cc21)Cc1ccccc1 | -10% | -24% | 15µM* | 79% | -12% | 3%
COc1ccc(CCNCC(O)c2ccccc2)cc1 (stereo unspecified) | 1% | 19% | ? | -26% | -6% | 9.3µM*
Cc1cccc(OCCCN2CCOCC2)c1C | 2% | -1% | 6.6µM* | -4% | ? | 34%
Cc1ccc(OCC(=O)Nc2ccc3c(c2)nc(CCN2CCCC2)n3C)cc1 | · | · | · | · | 36% | ·
CCOC(=O)c1c(C)[nH]c2cc(Br)c(OC)cc12 | ? | 5.6µM* | -6% | -10% | 9% | ?
CC1CN=C(Nc2ccccc2)S1 (stereo unspecified) | -2% | 8% | 54% | -32% | 8% | 5%
O=C(Nc1ccc(-c2nc3cccnc3s2)cc1)c1ccco1 | ? | ? | -23% | -46% | 1% | -39%
COc1ccc(Cn2c(=O)[nH]c3cc(C(=O)N4CCN(c5ccc(OC)cc5)CC4)ccc3c2=O)cc1 | 7% | ? | 24% | -13% | 1% | -26%
O=C(NCCCn1cccn1)C1CCC(=O)N(Cc2cccc(C(F)(F)F)c2)C1 (stereo unspecified) | -4% | 24% | 11% | 26% | 4% | 16%
